According to PubChem BioAssay AID504467 (National Center for Advancing Translational Sciences (NCATS), 2011):
Hit rate of the full screen: of about 330,000 compounds, about 7,700 (2.3%) were called active. Another 26% or so got no clear call; they are omitted. For the sample, actives were picked, then their nearest neighbours and some compounds at random. Values without a mark were called inactive. Calls come from the whole dose curve; as a rule, active = well fitted inhibition curve with a large enough effect; inconclusive = small, poorly fitted or top-dose-only effect, or effect the other way; inactive = flat fitted curve, though single readings scatter.

assay: qHTS screen for small molecules that inhibit ELG1-dependent DNA repair in human embryonic kidney (HEK293T) cells expressing luciferase-tagged ELG1; conditions: HEK293T ELG1-luciferase reporter, luminescence, 16 h, DNA damage induced by 5-fluorouridine; series mostly up to 46.1 µM; activity change, negative = inhibition: at the top concentration; note: nearly all actives have a fitted effect of over 55% in size
In short: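 Quantitative HTS, concentration-response format. 2,000 cells/well co-treated with 5-fluorouridine and compound, 16 hr in 5% CO2 at 37 °C; ONE-Glo luminescence read after 30 min.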
% is set by controls: 0 for no effect and ±100 for the full control effect; potency is the fitted concentration of half-maximal effect.

Row | Compound | activity change, negative = inhibition | Potency
1 | Cc1cccc2nc(CSc3nc4[nH]ncc4c(=O)n3-c3cccc(Cl)c3)cc(=O)n12 | – | 20.6 µM (active)
2 | CC(=O)NCC(=O)N1CCCC(C(=O)c2ccc3c4c(cccc24)CC3)C1 (stereo not drawn) | -5.67% | –
3 | O=C(NC1CCCCCC1)C1CCN(C(=O)c2ccc(Cl)cc2)CC1 | 0.0569% | –
4 | Cc1ccccc1Nc1nc(N)nc(COC(=O)CCC(=O)c2ccc(F)cc2)n1 | 16.3% | –
5 | COC(=O)CSc1nc2ccccc2c(=O)n1Cc1ccccc1 | -3.93% | –
6 | Cc1cccc(N2CCC(NCc3c(C(=O)N4CCCCC4)nc4c(C)cccn34)CC2)c1 | – | 25.9 µM (active)
7 | COc1ccccc1C(=O)Nc1ccc(C)c(S(=O)(=O)N2CCCCC2)c1 | – | 4.11 µM (active)
8 | COc1ccccc1NC(=O)C1=C(C)Nc2nc3ccccc3n2C1c1cccs1 (stereo not drawn) | – | 9.2 µM (active)
9 | Cc1cc(F)ccc1NC(=S)NCCc1ccccc1 | 1.45% | –
10 | COc1ccc(-c2c(C)cc3oc(=O)cc(-c4ccccc4)c3c2C)cc1C=O | – | 25.9 µM (active)
11 | CN(C)C(=O)CCc1ccc2c3c([nH]c2c1)[C@]1(C)[C@@H](C(=O)N2CCCCC2)C[C@H](CC(=O)NCCC2=CCCCC2)C(=O)N1CC3 | 1.15% | –
12 | c1ccc(-c2nc(NCc3ccco3)c3ccccc3n2)cc1 | -29.8% | –
13 | COC(=O)c1ccc2c(=O)n(CCN3CCOCC3)c(SCC(=O)Nc3cccc(OC)c3)nc2c1 | -4.3% | –
14 | CC(C)N(C(=O)[C@H]1C[C@H](CC(=O)NCCC2=CCCCC2)C(=O)N2CCc3c([nH]c4cc(CCC(=O)N(C)C)ccc34)[C@]12C)C(C)C | -10.1% | –
15 | Nc1ccc(Oc2ccc(Cl)cc2)cc1 | 0.524% | –
16 | COc1ccc2[nH]c(C(=O)N3CCN(C)CC3)c(C)c2c1 | 15.2% | –
17 | OCCCNc1nccc(-c2cc(Nc3cccc(Cl)c3)ncn2)n1 | – | 0.92 µM (active)
18 | CCn1cc(C(=O)NCC2COc3ccccc3O2)c2cc(OC)c(OC)cc2c1=O (stereo not drawn) | – | 14.6 µM (active)
19 | CCOCCCN(C)C1CCN(C(=O)c2oc3ccccc3c2NC(=O)COc2cccc(C)c2)CC1 | -22.3% | –
20 | CC(C)(C)n1nnnc1C(c1ccc(F)cc1)N1CCN(Cc2ccc3c(c2)OCO3)CC1 (stereo not drawn) | 14.9% | –
21 | CNS(=O)(=O)c1ccc(C(=O)NCC(=O)NCCc2ccc3c(c2)OCCO3)cc1 | 19.4% | –
22 | O=C(Cc1ccc([N+](=O)[O-])cc1)Nc1ccc(C(=O)N2CCOCC2)cc1 | -15% | –
23 | COc1ccc(-c2c(C#Cc3ccsc3)c3cc(-c4ccc(CN5CCOCC5)cc4)ccc3n2C)cc1 | 15.4% | –
24 | O=C(NCCN1CCOCC1)c1cccc(S(=O)(=O)Nc2ccc(F)cc2)c1 | 4.32% | –

Row | Compound | activity change, negative = inhibition | Potency
25 | C/C(=N\NC(=O)CNc1cccc2ccccc12)c1ccc(Br)s1 | 6.87% | –
26 | Cc1ccccc1NC(=O)NC1(C(=O)N2CCCC2)CCCCC1 | -5.66% | –
27 | CCCCN(C(=O)CSCC(=O)Nc1ccc(OC)cc1)c1c(N)n(CCC)c(=O)[nH]c1=O | -3.97% | –
28 | CN1/C(=C\C(=O)c2cccnc2Cl)C(C)(C)c2ccccc21 | 11.6% | –
29 | Nc1nnc(SCC(=O)Nc2ccc3nc(SCC(=O)Nc4ccccc4)sc3c2)s1 | – | 1.84 µM (active)
30 | CC(C)(C)OC(=O)N1CCC(C(=O)NNC(=O)c2ccc(Cl)cc2Cl)CC1 | 12.8% | –
31 | COc1cccc(NC(=S)NCCCN2CCOCC2)c1 | 16.7% | –
32 | Oc1ccc(/C=N/Nc2nc(-c3ccccc3F)nc3ccccc23)c(O)c1 | – | 14.6 µM (active)
33 | c1ccc2c(NCC3CCCO3)nc(-c3ccncc3)nc2c1 (stereo not drawn) | – | 18.4 µM (active)
34 | COc1ccc(CCNC(=O)C(=O)Nc2ccc3nc4n(c(=O)c3c2)CCCCC4)cc1OC | – | 20.6 µM (active)
35 | CC(=O)Nc1cccc(NC(=O)c2ccc3c(c2)CCN3S(C)(=O)=O)c1 | -20.3% | –
36 | CC1CN(S(=O)(=O)c2ccc(C(=O)NN3CCN(C)CC3)cc2)CC(C)O1 (stereo not drawn) | 8.64% | –
37 | CC1CCC(NC(=O)CN(C)S(=O)(=O)c2ccc3c(c2)c(=O)n(C)c(=O)n3C)CC1 (stereo not drawn) | 2.58% | –
38 | COC(=O)CNC(=O)c1cc(-c2ccncc2)nc2ccccc12 | 4.24% | –
39 | CN(C)CCCN(C(=O)c1ccc(S(=O)(=O)N2CCCc3ccccc32)cc1)c1nc2ccc(F)cc2s1 | 0% | –
40 | Cc1ccc(C(=O)OCC(=O)NCc2cc(C)c(O)c(C)c2)cc1S(=O)(=O)N1CCCCC1 | – | 7.3 µM (active)
41 | Cc1nn(-c2ccccc2)c(C)c1NC(=O)CCl | -3.28% | –
42 | COc1ccc(COC(=O)NC(C(=O)O)c2ccccc2)cc1 (stereo not drawn) | 0.779% | –
43 | CN1CCN(Cc2nc3c(c(=O)n(C)c(=O)n3C)n2Cc2cccc3ccccc23)CC1 | -2.34% | –
44 | COc1ccc(NC(=O)CN2C(=O)C(c3ccccc3)=NC23CCCCCC3)cc1OC | – | 23.1 µM (active)
45 | O=C(Nc1ccc2nc3n(c(=O)c2c1)CCCCC3)c1ccccc1Cl | -2.19% | –
46 | Cc1cc(N2CCCC2)ccc1NC(=O)COc1ccc(Cl)cc1 | -10.8% | –
47 | Cc1ccc(C(=O)NC23CC4CC(CC(C4)C2)C3)c(Cl)c1 | 27.6% | –
48 | Cc1ccc2nnn(Cc3cccc(C(C)(C)C)c3O)c2c1 | -1.83% | –

Row | Compound | activity change, negative = inhibition | Potency
49 | O=C(c1ccc(Cl)c([N+](=O)[O-])c1)N1CCN(c2ccccc2)CC1 | -21.3% | –
50 | COc1ccc2nc(/N=C(\N)NC(=O)Nc3ccccc3)nc(C)c2c1 | -16.6% | –
51 | Cc1cc(NCc2cccnc2)no1 | -0.988% | –
52 | CCN(CC(=O)Nc1cccc(S(=O)(=O)N2CCCCC2)c1)Cc1ccccc1 | -1.55% | –
53 | COc1ccc(OCCC(=O)c2ccc(OC)cc2)cc1 | 4.01% | –
54 | COCCNc1cc(-c2ccccc2)nc2cc(-c3cccc(F)c3)nn12 | – | 18.3 µM (active)
55 | OC(COc1ccccc1)Cn1cc(Br)cn1 (stereo not drawn) | 11.2% | –
56 | CN(CC(=O)Nc1ccc(Cl)cc1)CC(=O)Nc1cccc2ccccc12 | 1.03% | –
57 | O=C(COc1ccccc1F)NNC(=O)c1cc(Br)ccc1Cl | 16.7% | –
58 | Clc1ccc(C[n+]2cc(-c3ccccc3)n3c2CCC3)cc1 | – | 2.91 µM (active)
59 | COc1cc(C(=S)NCc2ccccc2)cc(Br)c1O | -1.45% | –
60 | CCC(C(=O)NC1CCCC1)N(C(=O)Cn1nnc(-c2ccc(C)o2)n1)c1ccc(OC)c(OC)c1 (stereo not drawn) | 17.5% | –
61 | CC1(C)CC(=O)C=C(c2cccc3c2Oc2ccccc2S3)C1 | 13% | –
62 | COc1ccc(/C(C)=N/Nc2cc(C(F)(F)F)ccc2Cl)c(OC)c1 | -5.75% | –
63 | CCOC(=O)C1=C(C)N=c2s/c(=C\C(=O)OC)c(=O)n2C1c1ccc(OC)cc1 (stereo not drawn) | 7.84% | –
64 | C=CCC[C@@H](Cc1ccc(F)cc1)C(=O)OC[C@@H](C)NC(=O)[C@H](CC=C)CC(=O)N(CCO)Cc1ccccc1 | 0% | –
65 | COc1ccccc1N1CCN(S(=O)(=O)c2ccc3c(c2)NC(=O)CS3)CC1 | -2.54% | –
66 | COC(=O)c1ccc(CN2CCCC(C(=O)Nc3cccc(-n4cnnn4)c3)C2)cc1 (stereo not drawn) | – | 16.4 µM (active)
67 | CCOc1ccc(C(=O)Nc2ccc(S(=O)(=O)Nc3cc(C)on3)cc2)cc1 | 8.23% | –
68 | Cc1nn(C)c(C)c1NS(=O)(=O)c1ccc(OC(F)(F)F)cc1 | 0.543% | –
69 | CCOC(=O)c1cnc2[nH]c3ccccc3n2c1=O | 4.07% | –
70 | Cn1nc(-c2ccc(Cl)cc2)c2cc(C(=O)NCc3ccco3)sc21 | – | 25.9 µM (active)
71 | Cn1cc(C(=O)c2ccc(Cl)cc2Cl)cc1C(=O)NN | 0.667% | –
72 | O=C(c1cn(-c2ccccc2)nc1-c1cccnc1)N1CCN(S(=O)(=O)c2ccccc2F)CC1 | – | 14.6 µM (active)

Row | Compound | activity change, negative = inhibition | Potency
73 | Cn1c(CCN2CCCC2)nc2cc(NS(=O)(=O)c3ccccc3)ccc21 | 5.94% | –
74 | COC(=O)C1CCN(C(=O)NC2CC(=O)N(c3ccc4c(c3)OCCO4)C2)CC1 (stereo not drawn) | 5.95% | –
75 | Cc1ccc(S(=O)(=O)N2CCC(C(=O)NCCC3=CCCCC3)CC2)cc1C | 5.56% | –
76 | NC(N)=Nc1nc(-c2ccccc2)c2cc(Cl)ccc2n1 | -0.933% | –
77 | Cc1c(C(=O)NCCN(C)C)oc2ccc(S(=O)(=O)N3CCCC3)cc12 | 13.6% | –
78 | COc1ccccc1C(CNC(=O)c1cccc(NS(=O)(=O)c2ccc(Br)cc2)c1)N(C)C (stereo not drawn) | -5.67% | –
79 | CN1CCN(S(=O)(=O)c2ccc(N3CCN(c4ccccc4O)CC3)c([N+](=O)[O-])c2)CC1 | -9.8% | –
80 | Cc1c(NC(=O)CSc2nnc(-c3cccnc3)n2N)c(=O)n(-c2ccccc2)n1C | 8.36% | –
81 | Cc1ccccc1NC(=O)CSc1nc2ccc(Nc3nc(N4CCOCC4)nc(N4CCOCC4)n3)cc2s1 | – | 1.3 µM (active)
82 | Cc1ccccc1-c1n[nH]c(=S)n1C | 5.07% | –
83 | CCN(CC(=O)NCCc1ccccc1)S(=O)(=O)c1ccc(C)cc1 | -15.1% | –
84 | Cn1c(=O)c2c(ncn2CCc2ccccc2)n(C)c1=O | 8.66% | –
85 | CC(C)CCn1cnc2c1c(=O)n(CC(=O)NC(N)=O)c(=O)n2Cc1ccccc1 | 0.175% | –
86 | O=C(CCN1C(=O)[C@@H]2Cc3ccccc3CN2C1=O)NCCc1ccccc1 | -2.64% | –
87 | COc1cc(/C=C/C(=O)N2c3ccccc3Sc3ccc(C(F)(F)F)cc32)cc(OC)c1OC | – | 9.2 µM (active)
88 | COc1cc(CN2CCCN(C)CC2)c([N+](=O)[O-])cc1OC | -6.3% | –
89 | CCC(=O)Nc1ccc(C(=O)N2CCN(C(=O)c3ccco3)CC2)cc1 | -22.8% | –
90 | CCn1nc(C(=O)Nc2ccc(N3CCOCC3)cc2)c2ccccc2c1=O | -3.51% | –
91 | COc1ccc(-c2noc(CCCC(=O)NC3CCCC3)n2)cc1OC | -29% | –
92 | CN(CC(=O)Nc1ccc(F)c(F)c1F)C(=O)Cn1cnc2c1c(=O)n(C)c(=O)n2C | 13% | –
93 | CC1CC(C)CN(S(=O)(=O)c2ccc(C(=O)NN3CCOCC3)cc2)C1 (stereo not drawn) | 7.51% | –
